PubChem BioAssay AID687043 (Milwaukee Institute for Drug Discovery, 2013)
The campaign covered roughly 16,000 compounds. About 250 (1.6%) were called active.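 The calls were made as follows: active = inhibition above the average over every tested compound plus 3 SD (cut at about 40% in these data); inactive = the rest.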 This excerpt belongs to a sample that is enriched for actives.

These compounds were tested on Hepatitis C virus NS3 helicase (assay: HCV NS3 helicase inhibitors, primary screen, biochemical, fluorescence polarization, ChemBridge library (AID 687043)). Conditions: NS3h Cy5-dT15 DNA binding, at 100 µM, active compounds read high.
`O=C(/C=C/c1ccc(Cl)cc1)Nc1ccc(-c2nc3ccccc3o2)c(O)c1` was tested, and the inhibition was 9.9% (inactive).
For `COC(=O)c1cc(C(=O)N(Cc2ccccc2)c2ccccn2)cc([N+](=O)[O-])c1`, the inhibition was 8.4% (inactive).
For `Cc1ccccc1NC(=O)C(=O)NCc1ccco1`, the inhibition was 10.2% (inactive).
`CCOc1cc(/C=C2\C=C(c3ccc(C)cc3)OC2=O)ccc1OC(C)=O` was tested, and the inhibition was -4.9% (inactive).
In the case of `CCC(=O)N1CCN(c2ccc(C(=O)c3ccccc3)cc2F)CC1`, the inhibition was -2.8% (inactive).
`COc1cc(/C=C2/C(=O)N(c3ccccc3)N=C2C)ccc1OC(=O)c1cccs1` was tested, and the inhibition was 11.4% (inactive).
With `O=c1cccc(-c2ccc(Br)cc2)o1` the inhibition was 0.7% (inactive).
`Cc1cc(C)n(C(=O)c2cc(F)c(F)cc2Cl)n1` was tested, and the inhibition was 3.6% (inactive).
`COc1ccc(N2C(=O)C3C4C=CC(C4=C(C)C)C3C2=O)c([N+](=O)[O-])c1` (stereo not drawn) was tested, and the inhibition was 15.2% (inactive).
With `Cc1ccc2[nH]c(C)c(CN3CCOCC3)c(=O)c2c1` the inhibition was -1.6% (inactive).
`Cc1cccc(-c2cc(NC(=O)COc3ccc(Cl)cc3Cl)n[nH]2)c1` was tested, and the inhibition was -2.4% (inactive).
`CCOC(=O)c1c(C)nc2n(/N=C\c3ccc([N+](=O)[O-])cc3)c3ccccc3n12` was tested, and the inhibition was 6.3% (inactive).
For `CCN(CC)c1ccc(/C=C2\C(=O)NC(=O)N(C)C2=O)cc1`, the inhibition was 27.7% (inactive).
For `COc1ccc(Cl)cc1NC(=O)Cn1nc([N+](=O)[O-])cc1C`, the inhibition was 11.3% (inactive).
`O=C(O)COc1ccc2c(=O)c(Oc3ccccc3Br)coc2c1` was tested, and the inhibition was 4.5% (inactive).
In the case of `CC(C)(C)C(=O)Nc1ccc(C(=O)Nc2ccc(O)cc2C(=O)O)cc1`, the inhibition was -2.6% (inactive).
In the case of `COc1cccc(C=C2C(=O)NC(=O)NC2=O)c1O`, the inhibition was 15.5% (inactive).
For `Cc1ccc(N2NC(=O)/C(=C/c3ccc4c(c3)OCO4)C2=O)cc1Cl`, the inhibition was 5.8% (inactive).
For `Cc1nc(SCC#N)c(C#N)c(C)c1C`, the inhibition was 9% (inactive).
For `CCC1=NN2C(=N)/C(=C/c3cc(Br)c(OCc4ccc(F)cc4)c(OC)c3)C(=O)N=C2S1`, the inhibition was 10.4% (inactive).
`CCOC(=O)C1=C(C)N=c2s/c(=C/c3c[nH]c4ccccc34)c(=O)n2C1c1ccc(F)cc1` (stereo not drawn) was tested, and the inhibition was -6.3% (inactive).
In the case of `COc1ccc2oc(=O)c(C(N)=O)cc2c1`, the inhibition was 2.8% (inactive).
With `Oc1ccc(Br)cc1CN1CCN(Cc2ccccn2)CC1` the inhibition was -7.5% (inactive).
With `CCCCCCN1C(=O)C(=O)C(=C(O)c2ccccc2)C1c1ccccc1OC` (stereo not drawn) the inhibition was 1.4% (inactive).
For `CSc1ccc(C(C2=C(O)CC(C)(C)CC2=O)C2C(=O)CC(C)(C)CC2=O)cc1` (stereo not drawn), the inhibition was 5.7% (inactive).
`COc1ccc(OC)c(N(CC(=O)Nc2cccc(Br)c2)S(C)(=O)=O)c1` was tested, and the inhibition was 9.1% (inactive).
`COc1ccc(Nc2nc(-c3ccccc3)c3cc(C)ccc3n2)cc1` was tested, and the inhibition was 6.7% (inactive).
With `CCC(=O)/C=C1\Sc2ccccc2N1CC` the inhibition was -1.3% (inactive).
`O=C1NC(=O)C(=Cc2cc([N+](=O)[O-])cc(Br)c2O)C(=O)N1` was tested, and the inhibition was 48.9% (active).
`Cc1cccc(NC(=O)/C=C/c2ccc(F)cc2)c1` was tested, and the inhibition was 2.2% (inactive).
In the case of `COc1ccc(C(=O)Oc2ccc3oc(=O)cc(C)c3c2)cc1OC`, the inhibition was 48.9% (active).
With `Cc1ccc(NC2=CC(=O)C=CC2=O)c(C)c1` the inhibition was -2.9% (inactive).
For `O=c1[nH][nH]c(=O)c2cc(N3CCCC3)ccc12`, the inhibition was 4.3% (inactive).
`O=C(/C=C/c1cccc([N+](=O)[O-])c1)Nc1ccc(O)c(-c2nc3ccccc3o2)c1` was tested, and the inhibition was 12.7% (inactive).
`COc1ccccc1NC(=O)C(=O)NCc1ccccc1` was tested, and the inhibition was -0.6% (inactive).
For `Clc1ccc(Cn2c(CNc3ccc(Cl)cc3)nc3ccccc32)cc1`, the inhibition was 9.9% (inactive).
In the case of `CC(C)n1c(O)c(C2=c3ccccc3=NC2=O)sc1=S`, the inhibition was 6.8% (inactive).
For `COc1ccc2c(Cl)c(C(=O)NCc3ccc4c(c3)OCO4)sc2c1`, the inhibition was 17% (inactive).
`COc1ccc(CCNC(=O)C(=O)Nc2ccccc2C)cc1OC` was tested, and the inhibition was 15.5% (inactive).
In the case of `Cc1ccc(S(=O)(=O)c2ccc(Sc3ccc(Cl)cc3)cc2)cc1`, the inhibition was 15.4% (inactive).
With `C=CCN1C(=O)/C(=C\c2cc(Cl)c(O)c(Cl)c2)SC1=S` the inhibition was 21.3% (inactive).
With `CCc1ccc2oc(-c3ccc(NC(=O)c4ccccc4[N+](=O)[O-])cc3)nc2c1` the inhibition was 17.7% (inactive).
`CC(C)(C)N1C(=O)NC(=O)C(=Cc2cccs2)C1=O` was tested, and the inhibition was 75.4% (active).
For `Cn1c(=O)n(CCOc2ccc(Br)cc2)c2ccccc21`, the inhibition was 13.9% (inactive).
`CCOc1ccc(/C=C2/Sc3ccccc3C2=O)cc1OCC` was tested, and the inhibition was 6.1% (inactive).
For `Cc1cc(C)n(C(=O)COc2cccc3ccccc23)n1`, the inhibition was 7.8% (inactive).
In the case of `O=C(c1nn2c(c1Cl)NC(c1cccs1)CC2C(F)(F)F)N1CCN(c2ccc(F)cc2)CC1` (stereo not drawn), the inhibition was 5.2% (inactive).
`CC(C)(C)c1ccc(C2C(C(=O)c3ccco3)=C(O)C(=O)N2c2ncc(S(=O)(=O)c3ccc([N+](=O)[O-])cc3)s2)cc1` (stereo not drawn) was tested, and the inhibition was 9.7% (inactive).
`O=C(CSc1ccccn1)N1c2ccccc2Sc2ccccc21` was tested, and the inhibition was 10.2% (inactive).
`O=C(COc1ccc(Br)cc1)Nc1cccc2nsnc12` was tested, and the inhibition was 6% (inactive).
`CCCCCCN1C(=O)C(O)=C(C(C)=O)C1c1ccc(Br)cc1` (stereo not drawn) was tested, and the inhibition was -0.7% (inactive).
With `O=C(CC(Nc1ccc2ncccc2c1)c1ccc(F)cc1)c1ccccc1` (stereo not drawn) the inhibition was 3.6% (inactive).
In the case of `CCOc1ccc(C2=C/C(=C/c3ccc(OC)c(OC)c3)C(=O)O2)cc1`, the inhibition was -0.3% (inactive).
In the case of `CC(C)(C)C(=O)COc1ccc2c(-c3ccccc3)cc(=O)oc2c1`, the inhibition was 14.2% (inactive).
In the case of `O=C(NCCCc1ccccc1)C1(c2ccccc2)CCCC1`, the inhibition was 27% (inactive).
In the case of `N#CC(C#N)=C1CCCc2ccccc2N1`, the inhibition was -4.1% (inactive).
For `O=C(Cn1cncn1)c1ccc(F)c(F)c1`, the inhibition was -2.3% (inactive).
For `O=C(Nc1ccncc1)c1cc2ccccc2o1`, the inhibition was 11.4% (inactive).
With `O=C(NCCN1CCOCC1)/C(=C/c1ccc(F)cc1)NC(=O)c1ccccc1` the inhibition was 15.5% (inactive).
`Cc1cccc(NC(=O)CSc2ncn[nH]2)c1` was tested, and the inhibition was 1.3% (inactive).
In the case of `CC(Oc1cccc(Cl)c1)C(=O)Nc1ccccc1C(=O)N1CCN(Cc2ccccc2)CC1` (stereo not drawn), the inhibition was 0.3% (inactive).
For `Cc1ccc(C(=O)Nc2ccc(Cl)cc2)cc1[N+](=O)[O-]`, the inhibition was -9.5% (inactive).
In the case of `Cc1cc(/C=C(/C#N)C(=O)Nc2ccc(F)cc2)c(C)n1-c1ccc(Cl)cc1`, the inhibition was -2.8% (inactive).
